HCMV inh: inhibitors of human cytomegalovirus. HFF cells, HCMV-luciferase reporter, 72 h; active compounds read low. activity change, negative = inhibition, % at 57.5 µM. 410,000 compounds, 4.5% hits; in the data active = activity change below about -60%; inconclusive = no clear call, values can overlap the other calls; inactive = above about -39%
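Two-dose cell screen: HFF monolayers treated with compounds and infected with luciferase-expressing HCMV at 1 PFU/cell, 72 h at 37C, then lysed for luciferase measurement.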
HCV inhibitor: HCV inhibition. Huh7.5.1 HCVcc-Cre infection, luciferase reporter, 44 h. Potency, µM (highest dose often 41.8 µM), inactives show at the highest dose activity change, negative = inhibition, hits mostly inhibitors. 340,000 compounds, 3.4% hits. AID 651820; also: potency is read from the fitted curve at half-maximal effect
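After 44 h co-culture of compound, cells and HCVcc-Cre (~0.5 moi), substrate is added for 15 min at room temperature and luciferase measured over 15 sec. Cells were seeded at 1,000/well and pre-cultured 4 h.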
Pf growth 48h: inhibits P. falciparum growth in the first generation, 48 h | P. falciparum luciferase growth in erythrocytes, 48 h | Potency, µM (series often up to 28.7 µM), without a hit: at the top dose activity change, negative = inhibition, usual class: inhibitors | 310,000 compounds, 5.9% hits; also: potency is read from the fitted curve at half-maximal effect
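Erythrocytes infected with P. falciparum carrying an integrated firefly luciferase reporter (2% hematocrit, 0.1% parasitemia final) were exposed to compounds in RPMI 1640 with 0.5% Albumax at 37 C, 5% CO2. Growth inhibition was scored as reduced luminescence.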
Pf growth 96h: P. falciparum growth inhibition at 96 hour, primary screen for plastid delayed-death inhibitors. P. falciparum luciferase reporter growth, 96 h. 320,000 compounds, 6.9% hits. Potency, µM (series often up to 28.7 µM), for the others: at the highest dose activity change, negative = inhibition, hits mostly inhibitors; also: potency is read from the fitted curve at half-maximal effect
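Cell-based qHTS: luciferase-tagged P. falciparum in erythrocytes (2% hematocrit, 0.05% parasitemia final) incubated with compounds for 96 hours, 37 C, 5% CO2; luciferase detection reagent then added and luminescence measured.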
MARV entry inh: Marburg virus entry inhibition | Marburg virus pseudotyped entry inhibition, cell reporter | Potency, µM (doses to about 37.8 µM), for inactives: at the highest dose activity change, negative = inhibition, usual class: inhibitors | 300,000 compounds, 1.8% hits | AID 540276; calls by dose curve; tested in HEK293 cells; also: potency is read from the fitted curve at half-maximal effect
Lassa entry inh: Lassa virus entry inhibition; Lassa virus pseudotype entry inhibition, cell reporter; Potency, µM (doses to about 37.9 µM), without a hit: at the top dose activity change, negative = inhibition, hits mostly inhibitors; 300,000 compounds, 1.2% hits; AID 540256; calls by dose curve; tested in HEK293 cells; also: potency is read from the fitted curve at half-maximal effect; nearly all actives have a fitted effect of over 50% in size
Starred values were filed as active, the others as inactive; ? = inconclusive; . = no result given; [ ] = remark or other dose. A selection: hits, their analogues and other compounds. The true share with any hit is near 14%. Unless noted, calls follow the shape of the dose curve; as a rule, active = well fitted inhibition curve with a large enough effect; inconclusive = small, poorly fitted or top-dose-only effect, or another doubt; inactive = no such curve, though single readings can be large or run the other way. % is scaled to controls: 0 for no effect and ±100 for the full control effect.

SMILES | HCMV inh | HCV inhibitor | Pf growth 48h | Pf growth 96h | MARV entry inh | Lassa entry inh
COc1ccc(-c2coc3c(C)c4oc(=O)c(CCC(=O)O)c(C)c4cc23)cc1 | . | 2.5µM* | -1%[0.00184 µM] | ? | -22% | ?
CN(C)S(=O)(=O)c1ccc(NC(=S)NC(=O)C2CCC2)cc1 | 17 | 11% | 9% | 37% | . | .
CCOc1cccc(=O)c2c(C)n(CC(=O)c3ccccc3)c(C)c12 | -18 | ? | 8.3µM* | 44% | -23%[46.1 µM] | -17%
CC(C)n1c(SCC(=O)Nc2ccccc2)nc2c1c(=O)[nH]c(=O)n2C | 14 | 14% | ? | 13µM* | 2% | 5%
COc1cccc(-c2cc(C(=O)Nc3cnn(Cc4ccc(Cl)cc4Cl)c3)no2)c1 | ? | . | . | . | -7%[46.1 µM] | ?
COc1ccc(CNC(=O)c2csc(N3CCN(CCc4ccccc4)C3=O)n2)cc1OC | -86* | . | . | . | . | .
CCCOc1ccc(C(=O)Nc2ccc(S(=O)(=O)NC3=NCCCCC3)cc2)cc1 | -62* | ? | 5.9µM* | 10µM* | ? | -24%
O=C(NCc1cccc(C(F)(F)F)c1)C1CCN(c2ncccn2)CC1 | 16 | -12% | 8% | 22% | 16% | 4%
CCN(CC)c1ccc(S(=O)(=O)N2CCOCC2)cc1NC(=O)CNCc1ccccc1 | -38 | -8% | ? | ? | . | .
NC(=O)c1ccc([N+](=O)[O-])cc1Cl | . | . | ? | 11µM* | . | .
COc1ccc(CNC(=O)Nc2nc(C(N)Cc3ccc(F)cc3)cs2)cc1 (stereo not drawn) | -2 | . | . | . | . | .
COc1ccc(C(=O)C(CN2CCCC2)c2ccccc2)cc1 (stereo not drawn) | -95* | ? | 13µM* | 4% | ? | ?
CCn1c2ccccc2c2cc(NC(=O)CCCN3C(=O)CCC3=O)ccc21 | -28 | 3.5µM* | -5% | ? | -28% | -29%
Cc1ccc2occ(/C=N/NC(=O)[C@@H](N)Cc3ccccc3)c(=O)c2c1 | -84* | -12% | ? | -13% | 6%[46.1 µM] | 1%
COCCn1c(-c2cccc([N+](=O)[O-])c2)nc2c1c(=O)[nH]c(=O)n2Cc1ccccc1 | -87* | -19% | ? | 12µM* | ? | ?
O=C(NCc1ccco1)C1CC(=O)N(c2ccc(F)cc2)C1 (stereo not drawn) | 6 | 17% | 15% | -20% | ? | -3%
CCCCCC(=O)Nc1cccc(C2=NOC3(C2)C[C@H](C(N)=O)N(C(=O)c2ccccc2C(=O)c2ccccc2)C3)c1 (stereo partly drawn) | 12 | ? | 9.3µM* | ? | . | .
Cc1[nH]c2ccc(C(=O)Nc3ccc(F)cc3)cc2c1C | 0 | . | . | . | . | -29%[46.1 µM]
CCC1CN(C(=O)N2CCC(C(=O)NCCc3cc(OC)ccc3OC)CC2)c2ccccc2O1 (stereo not drawn) | 54 | . | . | . | . | ?
COc1ccc(CC(=O)Nc2nc(C(C)(C)C)cs2)cc1 | ? | 10µM* | -7% | -12% | ? | 4.5µM*
COc1ccc(OCC(O)CNCCOc2ccccc2OC)c(C(C)(C)C)c1 (stereo not drawn) | -67* | 18µM* | 4.7µM* | 3.7µM* | . | .
COc1ccc(O)c(C(=O)c2cnc3c(c2)c(=O)[nH]c(=O)n3C)c1 | 15 | ? | 11% | ? | 0% | 17%
CCOC(=O)Nc1ccc2nc(Sc3ccc(Cl)cc3)sc2c1 | -34 | 14µM* | 9.3µM* | 15µM* | . | .
CCOC(=O)c1c(-c2ccc(OC)c(OC)c2)csc1NC(=O)c1ccc(C)cc1 | -6 | . | . | . | -2%[46.1 µM] | -15%[46.1 µM]
CCn1c(N2CCN(S(=O)(=O)c3ccc(OC)cc3)CC2)nc2ccccc21 | -39 | 10µM* | ? | 12µM* | ? | 8.9µM*
CC(C)(C)C(=O)OCOC(=O)[C@@H]1N2C(=O)[C@@H](N=CN3CCCCCC3)[C@H]2SC1(C)C | 22 | 0.5µM* | -15% | -3% | . | .
COc1ccc(Nc2c(-c3ccc(C)o3)nc3cc(C)ccn23)cc1 | -30 | . | . | . | 6%[46.1 µM] | 1%[46.1 µM]
O=C(O)c1ccc2c(c1)C(=O)N([C@H](Cc1c3ccccc3cc3ccccc13)C(=O)O)C2=O | . | . | 0% | 8% | . | .

Screens (PubChem)
